# PubChem BioAssay (NCI)
# This is part of a sample that, as a whole, favours compounds with a hit. Of some 83,000 tested, about 20% had one in any assay.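 Activity criterion: percent growth below 10, measured after cells in 96-well plates were exposed to a single compound concentration for 48 hours.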 Values without a mark were called inactive. Calls of active or inactive are those of the source.
# Tested on: HL-60(TB) leukemia
# Test: NCI-60 one-dose screen, 48 h (100 = growth as untreated, 0 = no growth, -100 = all killed)
# Settings: 10 µM unless noted
row,Structure (SMILES),growth
1,O=C1CC23OC(C(O)c4ccccc4N12)C1C(c2ccccc2)=NOC13 (stereo not given),8.01% (active)
2,COc1cccc(-c2nn(-c3ccccc3)cc2-c2ccnc(NCCNC(=O)c3ccccc3)c2)c1,25.2%
3,N#Cc1c(NC(=O)c2cccs2)[n+]([O-])c2ccc(F)cc2[n+]1[O-],91.6%
4,CCCCN1CCN(c2ccc3nc(-c4ccc5nc(-c6ccc(OCC)cc6)[nH]c5c4)[nH]c3c2)CC1,34.3%
5,Fc1ccccc1Nc1ccc2nnc(-c3ccncc3)n2n1,92.6%
6,O=[N+]([O-])c1ccccc1NCSc1ccc(Cl)cc1,65.7%
7,COc1cc(/C=C\C(C)=N\Nc2ccccc2)ccc1O,3.74% (active)
8,COc1cc2c(cc1OC)[C@H](C(=O)O)[C@@H](c1ccc(OC(C)C)c(OC)c1)N(C)C2=O,94.9%
9,COC(=O)c1ccc2c(C(=Nc3ccc(N(C)C(=O)CN4CCN(C)CC4)cc3)c3ccccc3)c(O)[nH]c2c1,70.8%
10,Oc1ccccc1-c1nc2ccccn2c1NCCN1CCOCC1,102%
11,CCOC(=O)c1[nH]c(C)c(C(C)=O)c1C,102%
12,O=C(c1c[nH]c2ccccc12)c1n[nH]c(=S)n1-c1cccc(Br)c1,88.8%
13,CC(=O)OC[C@]12CC[C@@H]([C@@H](C)C(N)=O)[C@@H]1[C@H]1CC[C@@H]3[C@@]4(C)CC[C@H](OC(C)=O)C(C)(C)[C@@H]4CC[C@@]3(C)[C@]1(C)CC2,-23.1% [100 µM] (active)
14,O=C1Nc2cc(-c3cccc([N+](=O)[O-])c3)ccc2/C1=C/c1ccc[nH]1,101%
15,CC/C(=C(\c1ccc(Cl)cc1)c1ccc(OCCN2CCCCC2)cc1)c1ccc(O)cc1,-40.4% (active)
16,COc1cc(OC)cc(-c2ccc(-c3ccc(C(=N)N)s3)s2)c1,-71.9% (active)
17,COc1ccc(Nc2nc(-c3cc(O)c(C)c(C)c3O)cs2)cc1,7.17% (active)
18,COc1ccc2c(c1)O/C(=C\c1cccc(OCC(=O)Nc3nc4ccccc4s3)c1)C2=O,40.7%
19,CCN(CC)CCC(C(=O)O)(c1ccccc1)c1ccccc1,93.5%
20,COc1cc(C(=O)Nc2cc(O)c(C/C=C(\C)CCC=C(C)C)c(O)c2)cc2c1O[C@]1(C)CC[C@@H](O)C(C)(C)[C@H]1C2,-3.87% (active)

row,Structure (SMILES),growth
1,N#CC1=C(N)Oc2ccc3ccccc3c2C1c1ccccc1Cl (stereo not given),0.765% (active)
2,COc1cc2nc(-c3ccc(-c4nn[nH]n4)cc3)[nH]c(=O)c2cc1OC,93.8%
3,CC(C)C(NC(=O)C1(NC(=O)OCc2ccccc2)CCCC1)C(=O)O (stereo not given),90.8%
4,c1cc(OCCCCCOc2cccc(-c3nc4ccccc4[nH]3)c2)cc(-c2nc3ccccc3[nH]2)c1,-32.2% (active)
5,COc1ccc(/C=C2\CCC/C(=C\c3ccc(OC)c(OC)c3)C2=O)cc1OC,3.46% (active)
6,Cc1ccc(S(=O)(=O)NC(=O)n2cc(-c3ccncc3)c(-c3ccc(Cl)c(O)c3)n2)cc1,85.1%
7,COc1cc2c(/C=C3\C(=O)Nc4ccccc43)c(C(=O)O)[nH]c2cc1C,110%
8,CC(=O)Cc1ccccn1,85.4%
9,Brc1ccc(-c2nn(-c3ccccc3)cc2-c2nn[nH]n2)s1,103%
10,CN1CCC(COc2cnc(-c3cccc(Cn4nc(-c5cccc(C#N)c5)ccc4=O)c3)nc2)CC1,95.3%
11,C=CN(C(=O)N1CCN(c2cc3c(cc2F)c(=O)c(C(=O)O)cn3C2CC2)CC1)c1nc(-c2ccc(Cl)cc2)cs1,10.7%
12,COc1cccc(CCN2C(=O)CCC3=C2CCC3=O)c1,99.9%
13,Cc1ccc(C2CC(c3cccc(Nc4ccncc4)c3)=NN2c2cc(Cl)cc(Cl)c2)cc1 (stereo not given),14.8%
14,CCCc1cc(NC)nc(S(=O)(=O)CC)n1,127%
15,COc1cc(-c2nc(SCCC(C)C)nc(N3CCOCC3)c2C#N)cc(OC)c1OC,95.2%
16,O=C(CCN1CCCC1)Nc1ccc2c(NCc3ccccc3)c3ccccc3nc2c1,-40.8% (active)
17,CCCCCCCCCCCCCCCCCCNCc1ccc(Cl)cc1,-65.8% (active)
18,CCOc1nc(-c2ccccc2)cc2c(O)c(C(=O)N/N=C/c3ccc(N(C)C)cc3)[nH]c(=O)c12,111%
19,O=C1COCCN1c1ccc(NCc2cn(Cc3ccc(F)cc3)c3ccccc23)cc1,86.9%
20,FC(F)(F)c1ccc(-c2cnc(Cl)nc2NC2CCCCCC2)cc1,-6.33% (active)
